According to the supplement of paper PMC10849652:
About 7,900 targets were measured; listed, in parts, are those with a hit and a random draw of the rest. About 0.6% of all pairs of compound and target were hits. A number with no mark means an inactive call.

Experiments:
Assay in all cases: log2 fold change, soluble protein after heating vs DMSO (PISA); higher = thermal stabilisation; K562 cells, 10 uM, 30 min; active = over 0.2 and 3.5 SD of the protein, either way, in both replicates (recomputed)
[1] = compound: COC1=CC=C(C=C1)CN2C=CC3=C2C=C(C=C3)C(=O)NO
Method in brief: (§1)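 Aliquots of K562 cells (2×10^6 cells/mL) treated with 10 μM compound for 30 min were heated for 3 min over 48°C-58°C. After pooling and extraction in PBS with 0.5% NP-40 at 4°C, soluble protein from a 21,000xg, 90 min spin was quantified by TMTpro 16plex LC-MS/MS with channel sums equalised. Thermal stability is expressed against control samples, from duplicates, as a log2 fold change.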

[2] = compound: CON(C)C(=O)N1N=C(c2cc(F)ccc2F)S[C@@]1(CCCN)c1ccccc1 [filanesib]
Method in brief: as §1

[3] = compound: CO[C@H]1C[C@@H]2CC[C@@H](C)[C@@](O)(O2)C(=O)C(=O)N2CCCC[C@H]2C(=O)O[C@H]([C@H](C)C[C@@H]2CC[C@H](n3cnnn3)[C@H](OC)C2)CC(=O)[C@H](C)/C=C(\C)[C@@H](O)[C@@H](OC)C(=O)[C@H](C)C[C@H](C)/C=C/C=C/C=C/1C [zotarolimus]
Method in brief: as §1

[4] = compound: COc1cc(C(=O)O)ccc1NC(=O)[C@@H]1N[C@@H](CC(C)(C)C)[C@](C#N)(c2ccc(Cl)cc2F)[C@H]1c1cccc(Cl)c1F [idasanutlin]
Method in brief: as §1

[5] = compound: COc1cc(Nc2ncc3c(n2)-c2ccc(Cl)cc2C(c2c(F)cccc2OC)=NC3)ccc1C(=O)O [alisertib]
Method in brief: as §1

[6] = compound: COc1cc2nc(-c3cc(F)ccc3O)nc(N[C@@H]3CNC[C@H]3C(C)(C)O)c2cc1OC
Method in brief: as §1

[7] = compound: COc1cc2ncnc(Nc3ccc(F)c(Cl)c3)c2cc1OCCCN1CCOCC1 [gefitinib]
Method in brief: as §1

[8] = compound: COc1cccc2cc(-c3nc([C@H]4CC[C@H](C(=O)O)CC4)n4ncnc(N)c34)[nH]c12
Method in brief: as §1

[9] = compound: CS(=O)(=O)CCNCc1ccc(-c2ccc3ncnc(Nc4ccc(OCc5cccc(F)c5)c(Cl)c4)c3c2)o1 [lapatinib]
Method in brief: as §1

[10] = compound: CS(=O)(=O)N1CCN(Cc2cc3nc(-c4cccc5[nH]ncc45)nc(N4CCOCC4)c3s2)CC1 [pictilisib]
Method in brief: as §1

UniProt Q6P3W2, sequence (Q6P3W2 whole entry, looked up): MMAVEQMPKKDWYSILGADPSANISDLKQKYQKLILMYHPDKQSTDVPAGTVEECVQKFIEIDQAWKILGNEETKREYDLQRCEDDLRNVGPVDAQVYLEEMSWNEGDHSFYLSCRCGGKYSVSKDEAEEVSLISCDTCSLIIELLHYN
UniProt P50570, sequence (P50570 whole entry, looked up): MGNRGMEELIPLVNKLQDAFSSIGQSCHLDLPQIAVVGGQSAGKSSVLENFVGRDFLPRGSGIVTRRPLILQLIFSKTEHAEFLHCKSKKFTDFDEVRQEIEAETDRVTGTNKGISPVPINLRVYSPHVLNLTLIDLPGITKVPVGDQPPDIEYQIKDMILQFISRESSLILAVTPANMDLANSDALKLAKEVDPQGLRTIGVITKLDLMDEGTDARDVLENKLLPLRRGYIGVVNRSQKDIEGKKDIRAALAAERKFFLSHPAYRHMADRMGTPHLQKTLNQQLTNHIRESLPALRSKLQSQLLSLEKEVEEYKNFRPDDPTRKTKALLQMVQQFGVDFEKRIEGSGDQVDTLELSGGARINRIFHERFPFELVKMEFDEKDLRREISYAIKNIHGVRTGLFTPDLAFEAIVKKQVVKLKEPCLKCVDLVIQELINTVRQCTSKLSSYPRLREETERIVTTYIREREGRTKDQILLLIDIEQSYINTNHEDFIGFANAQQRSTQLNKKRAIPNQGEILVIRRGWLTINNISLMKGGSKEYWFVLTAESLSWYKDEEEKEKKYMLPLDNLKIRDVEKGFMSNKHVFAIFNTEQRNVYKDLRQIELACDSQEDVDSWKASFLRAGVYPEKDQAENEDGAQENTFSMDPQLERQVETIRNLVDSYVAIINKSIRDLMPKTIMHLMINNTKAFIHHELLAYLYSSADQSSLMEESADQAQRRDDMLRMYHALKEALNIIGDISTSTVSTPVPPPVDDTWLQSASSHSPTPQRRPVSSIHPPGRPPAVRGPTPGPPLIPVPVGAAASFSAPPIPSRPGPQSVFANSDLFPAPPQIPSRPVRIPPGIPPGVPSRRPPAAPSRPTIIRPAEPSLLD
UniProt Q01780, sequence (Q01780 whole entry, looked up): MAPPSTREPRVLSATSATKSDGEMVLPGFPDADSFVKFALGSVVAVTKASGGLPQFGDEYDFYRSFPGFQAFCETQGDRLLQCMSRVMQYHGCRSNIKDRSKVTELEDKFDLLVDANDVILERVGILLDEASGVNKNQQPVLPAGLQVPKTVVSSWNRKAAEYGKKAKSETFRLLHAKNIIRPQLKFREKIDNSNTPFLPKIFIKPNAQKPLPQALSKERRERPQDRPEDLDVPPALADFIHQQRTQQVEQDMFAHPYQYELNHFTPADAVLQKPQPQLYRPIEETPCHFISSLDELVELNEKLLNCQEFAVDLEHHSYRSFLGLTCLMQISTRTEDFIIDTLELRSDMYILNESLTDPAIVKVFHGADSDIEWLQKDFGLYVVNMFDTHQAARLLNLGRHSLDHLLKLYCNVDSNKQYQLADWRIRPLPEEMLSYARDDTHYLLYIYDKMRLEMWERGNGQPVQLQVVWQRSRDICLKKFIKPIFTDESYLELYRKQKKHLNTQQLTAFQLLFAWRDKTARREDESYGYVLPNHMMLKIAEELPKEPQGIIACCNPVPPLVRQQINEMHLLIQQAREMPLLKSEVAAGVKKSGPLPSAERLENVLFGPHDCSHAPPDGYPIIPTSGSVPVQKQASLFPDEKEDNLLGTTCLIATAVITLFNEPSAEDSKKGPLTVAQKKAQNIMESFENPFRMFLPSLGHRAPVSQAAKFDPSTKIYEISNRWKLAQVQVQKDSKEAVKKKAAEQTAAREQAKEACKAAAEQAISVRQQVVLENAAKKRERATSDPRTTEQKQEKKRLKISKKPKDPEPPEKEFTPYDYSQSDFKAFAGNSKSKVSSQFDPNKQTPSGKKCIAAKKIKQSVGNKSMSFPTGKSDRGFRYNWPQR
UniProt Q2TBE0, sequence (Q2TBE0 whole entry, looked up): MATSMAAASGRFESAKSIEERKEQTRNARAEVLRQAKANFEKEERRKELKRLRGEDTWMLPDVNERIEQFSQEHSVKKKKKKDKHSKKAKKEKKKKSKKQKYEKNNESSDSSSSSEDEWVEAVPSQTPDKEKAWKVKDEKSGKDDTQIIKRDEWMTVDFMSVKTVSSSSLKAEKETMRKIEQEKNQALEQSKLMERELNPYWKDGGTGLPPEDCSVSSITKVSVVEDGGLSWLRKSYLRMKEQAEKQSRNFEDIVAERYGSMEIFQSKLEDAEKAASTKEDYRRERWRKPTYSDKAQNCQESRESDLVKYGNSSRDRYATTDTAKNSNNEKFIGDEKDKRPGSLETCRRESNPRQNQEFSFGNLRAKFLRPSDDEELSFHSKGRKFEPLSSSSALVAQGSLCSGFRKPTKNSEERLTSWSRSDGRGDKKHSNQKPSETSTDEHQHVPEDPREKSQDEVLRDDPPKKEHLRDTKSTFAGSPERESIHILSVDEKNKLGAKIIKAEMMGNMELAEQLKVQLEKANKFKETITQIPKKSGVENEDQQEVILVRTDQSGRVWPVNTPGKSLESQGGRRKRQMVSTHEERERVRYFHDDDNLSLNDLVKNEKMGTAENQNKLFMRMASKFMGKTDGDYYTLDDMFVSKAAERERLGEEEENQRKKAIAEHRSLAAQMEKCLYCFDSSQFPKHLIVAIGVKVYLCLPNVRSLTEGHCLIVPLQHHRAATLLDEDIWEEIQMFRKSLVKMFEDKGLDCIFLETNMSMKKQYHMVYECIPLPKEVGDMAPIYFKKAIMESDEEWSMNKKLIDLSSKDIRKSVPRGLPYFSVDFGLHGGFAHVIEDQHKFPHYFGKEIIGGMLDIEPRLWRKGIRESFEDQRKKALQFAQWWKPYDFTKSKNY
UniProt Q8NF50, sequence (Q8NF50 whole entry, looked up): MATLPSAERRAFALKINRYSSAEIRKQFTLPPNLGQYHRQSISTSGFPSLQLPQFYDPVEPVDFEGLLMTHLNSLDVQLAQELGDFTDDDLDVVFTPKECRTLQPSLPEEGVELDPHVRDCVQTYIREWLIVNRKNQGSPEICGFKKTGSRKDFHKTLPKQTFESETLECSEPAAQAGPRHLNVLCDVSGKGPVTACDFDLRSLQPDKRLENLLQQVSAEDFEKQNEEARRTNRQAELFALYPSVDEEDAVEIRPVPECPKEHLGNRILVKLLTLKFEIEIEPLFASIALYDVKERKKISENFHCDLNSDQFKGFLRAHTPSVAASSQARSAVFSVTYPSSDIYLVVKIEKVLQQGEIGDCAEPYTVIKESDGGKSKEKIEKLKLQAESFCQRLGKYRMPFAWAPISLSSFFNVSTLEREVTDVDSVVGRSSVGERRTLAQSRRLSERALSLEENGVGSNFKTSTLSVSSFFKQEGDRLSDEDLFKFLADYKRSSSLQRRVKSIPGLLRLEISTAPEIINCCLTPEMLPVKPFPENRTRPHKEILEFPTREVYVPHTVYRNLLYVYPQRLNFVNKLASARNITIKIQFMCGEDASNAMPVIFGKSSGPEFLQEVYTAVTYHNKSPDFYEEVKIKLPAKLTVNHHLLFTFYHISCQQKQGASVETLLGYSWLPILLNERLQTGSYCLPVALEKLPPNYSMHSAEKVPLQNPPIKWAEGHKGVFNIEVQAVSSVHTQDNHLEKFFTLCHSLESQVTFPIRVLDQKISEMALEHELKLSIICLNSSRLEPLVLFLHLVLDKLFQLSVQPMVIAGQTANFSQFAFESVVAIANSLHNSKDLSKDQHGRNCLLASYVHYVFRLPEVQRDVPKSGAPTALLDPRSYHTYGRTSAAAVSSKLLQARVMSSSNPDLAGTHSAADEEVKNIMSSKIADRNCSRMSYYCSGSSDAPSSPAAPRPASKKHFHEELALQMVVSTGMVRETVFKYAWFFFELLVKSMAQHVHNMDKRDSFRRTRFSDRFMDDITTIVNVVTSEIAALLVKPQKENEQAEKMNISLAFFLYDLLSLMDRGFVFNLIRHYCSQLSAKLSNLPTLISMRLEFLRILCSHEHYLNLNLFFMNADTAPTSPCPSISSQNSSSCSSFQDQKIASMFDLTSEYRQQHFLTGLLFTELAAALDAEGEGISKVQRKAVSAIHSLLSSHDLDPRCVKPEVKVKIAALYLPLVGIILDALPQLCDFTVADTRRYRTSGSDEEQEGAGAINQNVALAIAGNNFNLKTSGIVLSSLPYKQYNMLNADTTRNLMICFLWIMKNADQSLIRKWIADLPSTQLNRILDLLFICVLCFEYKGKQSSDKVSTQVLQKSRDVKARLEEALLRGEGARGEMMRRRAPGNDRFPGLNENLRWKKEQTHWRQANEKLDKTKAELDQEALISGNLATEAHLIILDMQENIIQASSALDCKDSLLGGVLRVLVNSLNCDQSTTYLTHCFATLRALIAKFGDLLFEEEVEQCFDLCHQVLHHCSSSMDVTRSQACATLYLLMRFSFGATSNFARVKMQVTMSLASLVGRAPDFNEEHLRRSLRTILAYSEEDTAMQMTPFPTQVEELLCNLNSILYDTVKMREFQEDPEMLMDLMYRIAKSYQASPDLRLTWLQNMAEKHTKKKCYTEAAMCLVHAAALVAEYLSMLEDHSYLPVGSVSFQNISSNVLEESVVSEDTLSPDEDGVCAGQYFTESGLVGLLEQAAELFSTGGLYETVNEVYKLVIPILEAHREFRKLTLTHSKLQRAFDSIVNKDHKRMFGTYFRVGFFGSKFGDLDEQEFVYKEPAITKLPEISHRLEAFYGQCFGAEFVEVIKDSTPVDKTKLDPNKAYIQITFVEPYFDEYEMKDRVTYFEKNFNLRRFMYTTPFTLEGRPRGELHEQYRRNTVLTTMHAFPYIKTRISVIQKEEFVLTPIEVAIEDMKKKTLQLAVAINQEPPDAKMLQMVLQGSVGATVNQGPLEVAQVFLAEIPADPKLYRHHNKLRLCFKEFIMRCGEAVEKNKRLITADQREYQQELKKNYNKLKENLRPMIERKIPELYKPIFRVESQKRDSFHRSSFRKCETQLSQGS
UniProt P00374, sequence (P00374 whole entry, looked up): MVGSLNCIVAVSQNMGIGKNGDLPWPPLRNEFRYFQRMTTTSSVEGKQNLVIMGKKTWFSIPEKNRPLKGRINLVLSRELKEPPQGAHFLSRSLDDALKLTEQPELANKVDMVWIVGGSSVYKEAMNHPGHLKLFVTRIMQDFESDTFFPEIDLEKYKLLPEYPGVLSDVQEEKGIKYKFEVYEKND

Target | log2 fold change [1] | log2 fold change [2] | log2 fold change [3] | log2 fold change [4] | log2 fold change [5] | log2 fold change [6] | log2 fold change [7] | log2 fold change [8] | log2 fold change [9] | log2 fold change [10]
DPH5 isoform 5 (UniProt Q9H2P9) | -0.01 | -0.024 | -0.002 | -0.049 | -0.037 | -0.071 | 0.017 | 0.046 | 0.043 | -0.006
DNAH5 (UniProt Q8TE73) | -0.147 | -0.061 | 0.024 | – | 0.011 | -0.042 | 0.046 | 0.058 | -0.484 (active) | -0.001
DNAJC24 (UniProt Q6P3W2) | -0.06 | 0.199 | 0.004 | – | 0.045 | -0.111 | 0.018 | -0.112 | 0.034 | –
DYRK1A isoform 2 (UniProt Q13627) | -0.061 | 0.01 | 0.023 | 0 | -0.03 | 0.004 | 0.007 | 0.036 | -0.034 | 0.017
CYBA (UniProt P13498) | -0.06 | -0.189 | -0.067 | 0.017 | -0.044 | -0.171 | -0.007 | 0.067 | -0.034 | -0.047
EIF2AK1 (UniProt Q9BQI3) | -0.047 | 0.014 | -0.057 | -0.035 | 0.032 | 0.01 | – | -0.089 | 0.025 | -0.147
DHRS3 (UniProt O75911) | 0.13 | -0.009 | -0.056 | -0.107 | 0.008 | 0.031 | 0.067 | 0.021 | 0.065 | 0.019
FAM241A (UniProt Q8N8J7) | 0.226 | -0.828 (active) | -0.045 | 0.018 | -0.038 | 0.042 | 0.044 | -0.006 | -0.038 | 0
ETNK1 (UniProt Q9HBU6) | -0.083 | -0.172 | 0.016 | -0.105 | -0.045 | 0.013 | -0.02 | 0.01 | 0.078 | -0.044
CTSZ (UniProt Q9UBR2) | 0.073 | -0.05 | 0.011 | -0.019 | -0.079 | -0.172 | 0.035 | 0.07 | 0.015 | 0.176
DHFR (UniProt P00374) | -0.057 | 0.089 | 0.065 | -0.051 | -0.08 | 0.109 | -0.021 | -0.05 | -0.061 | 0.039
DYNC1LI2 (UniProt O43237) | -0.19 | 0.384 | 0.005 | 0.092 | -0.053 | 0.101 | -0.099 | -0.119 | 0.116 | -0.223
CTSC (UniProt P53634) | 0.019 | -0.065 | 0.001 | -0.024 | 0.021 | -0.04 | 0.036 | 0.026 | -0.031 | 0.083
DNAJB1 (UniProt P25685) | 0.07 | -0.013 | 0.007 | -0.032 | -0.063 | 0.046 | 0.06 | 0.003 | -0.032 | 0.005
ELF1 (UniProt P32519) | 0.001 | 0.028 | -0.019 | 0.089 | – | -0.297 | 0.01 | – | -0.12 | –
DAXX (UniProt Q9UER7) | 0.248 | 0.008 | 0.055 | -0.067 | – | 0.283 | -0.125 | – | -0.05 | 0.247
FAM177A1 isoform 2 (UniProt Q8N128) | -0.072 | -0.145 | -0.041 | -0.02 | 0.013 | -0.291 (active) | 0.031 | -0.029 | -0.018 | 0
EXOSC10 (UniProt Q01780) | 0.593 | 0.136 | 0.115 | 0.01 | -0.002 | 0.387 | – | 0.1 | -0.221 | 0.227
CTSB (UniProt P07858) | 0.044 | -0.16 | 0.044 | 0.032 | 0.007 | -0.006 | 0.024 | 0.03 | -0.016 | 0.043
DNAH10 (UniProt Q8IVF4) | 0.574 (active) | -0.187 | -0.046 | – | -0.042 | – | -0.04 | 0.007 | – | 0.052
DOCK8 (UniProt Q8NF50) | 0.475 | 0.464 | 0.083 | 0.217 | -0.029 | – | 0.006 | -0.428 | – | -0.337
FAM50A (UniProt Q14320) | -0.019 | -0.008 | 0.026 | -0.025 | -0.003 | -0.026 | 0.039 | -0.025 | 0.022 | 0.056
EXOC1 (UniProt Q9NV70) | -0.056 | 0.01 | 0.038 | -0.084 | 0.015 | 0.131 | -0.045 | -0.129 | -0.011 | -0.021
DHRS13 (UniProt Q6UX07) | -0.096 | 0.298 | 0.271 | 0.057 | -0.011 | – | 0.081 | -0.002 | – | 0.026
CUEDC2 (UniProt Q9H467) | 0.233 | 0.018 | 0 | 0.005 | -0.035 | -0.018 | 0.168 | 0.023 | -0.035 | 0.014
DNM2 isoform 4 (UniProt P50570) | 0.455 | 0.021 | 0.273 | – | 0.316 | – | -0.013 | -0.272 | – | -0.123
DDX27 (UniProt Q96GQ7) | 0.091 | 0.278 | 0.071 | 0.246 | 0.415 | – | 0.044 | -0.138 | – | 0.061
ELAC1 (UniProt Q9H777) | 0.022 | 0.083 | -0.06 | 0.122 | – | 0.06 | 0.112 | – | -0.009 | 0.049
CWF19L2 (UniProt Q2TBE0) | 0.003 | 0.225 | -0.025 | 0.124 | – | 0.062 | – | – | -0.08 | -0.309
